This is an account of results in PubChem BioAssay (Tox21).

Assay [1] in a line: qHTS assay to identify small molecule agonists of the peroxisome proliferator-activated receptor delta (PPARd) signaling pathway - cell viability counter screen (AID 743211). Note: nearly all actives have a fitted effect of over 55% in size. Summed up: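 Counter screen for cytotoxicity run in parallel with the PPARd reporter screen. Beta-lactamase reporter HEK293H cells exposed to compounds 17 h; ATP-based CellTiter-Glo luminescence quantified viability.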
On the technique in general: qHTS replaces the single test concentration by a dilution series.

Assay [2] deals with Peroxisome proliferator-activated receptor delta (Homo sapiens) (UniProt Q03181). The assay can be described thus: qHTS assay to identify small molecule agonists of the peroxisome proliferator-activated receptor delta (PPARd) signaling pathway (AID 743212; calls by dose curve). In outline:
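Steps: seed PPARd-bla HEK293H cells; incubate 5 h, 37 C, 5% CO2; add compounds in DMSO; incubate, 37 C; add LiveBLAzer B/G FRET substrate; hold 2 h at room temperature; measure fluorescence.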

Assay [3] can be described thus: qHTS assay to identify small molecule antagonists of the peroxisome proliferator-activated receptor delta (PPARd) signaling pathway - cell viability counter screen (AID 743213). Note: nearly all actives have a fitted effect of over 50% in size. Summed up:
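PPARd-bla HEK293H cells (3000/well) got compound plus 300 nM L165041 agonist for 17 h at 37 C. Viability in the same wells came from CellTiter-Glo luminescence after 30 min at room temperature.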

The target in assay [4] is Peroxisome proliferator-activated receptor delta (Homo sapiens) (UniProt Q03181). The assay is described as follows: qHTS assay to identify small molecule antagonists of the peroxisome proliferator-activated receptor delta (PPARd) signaling pathway (AID 743215; active = well fitted inhibition curve with a large enough effect in the signal ratio in the repeat runs, not every such curve was filed as active; the % refers to the signal ratio;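 note: cells stimulated with agonist L165041 at 300 nM final during compound exposure; series mostly up to about 62 µM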). Summed up: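 HEK293H GeneBLAzer PPARd UAS-bla reporter cells; cpd + L165041 300 nM final, 17 h 37 C; LiveBLAzer B/G FRET substrate 2 h RT; fluorescence intensity read-out. Antagonist mode.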

Assay [5] in a line: qHTS assay to identify small molecule antagonists of the farnesoid-X-receptor (FXR) signaling pathway - cell viability counter screen (AID 743221; active = well fitted cell-killing curve with a large enough effect in the repeat runs, not every such curve was filed as active; note: nearly all actives have a fitted effect of over 50% in size). Summed up:
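Multiplexed counter screen: viability of FXR-bla HEK 293T cells under agonist stimulation by chenodeoxycholic acid (50 uM, final) and test compound for 16 h at 37 C, measured by CellTiter-Glo luminescence in the reporter wells.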

In assay [6] the target is Vitamin D3 receptor (Homo sapiens) (UniProt P11473). The assay is described as follows: qHTS assay to identify small molecule agonists of the vitamin D receptor (VDR) signaling pathway (AID 743222; calls by dose curve). In outline:
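Beta-lactamase reporter readout (LiveBLAzer B/G FRET, 2 h RT) in VDR-bla cells after 16 h compound treatment at 37C, 5% CO2; cells pre-incubated 4 h before pin transfer of DMSO solutions.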

Assay [7] shares this target. The assay can be described thus: qHTS assay to identify small molecule antagonists of the vitamin D receptor (VDR) signaling pathway (AID 743223; active = well fitted inhibition curve with a large enough effect in the signal ratio in the repeat runs, not every such curve was filed as active; the % refers to the signal ratio). Summed up: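 Cells carrying a VDR-driven beta-lactamase reporter (VDR-bla) were co-treated with compound and 3 nM final 1alpha,25-dihydroxyvitamin D3 for 16 h at 37C; reporter activity was measured as FRET substrate fluorescence after 2 h at room temperature.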

Assay [8] concerns the target Bile acid receptor (Homo sapiens) (UniProt Q96RI1). The assay can be described thus: qHTS assay to identify small molecule agonists of the farnesoid-X-receptor (FXR) signaling pathway (AID 743220; active = well fitted activation curve with a large enough effect in the signal ratio in the repeat runs, not every such curve was filed as active; the % refers to the signal ratio; note: potency is the fitted concentration of half-maximal effect). In outline: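 FXR-UAS-bla HEK 293T cells carrying a UAS-driven beta-lactamase reporter were plated for 5 h at 37C/5% CO2, then exposed to DMSO-dissolved Tox21 10K compounds for 16 h at 37C. A LiveBLAzer B/G FRET substrate was loaded for 2 h at room temperature before fluorescence reading.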

Assay [9] is described as follows: qHTS assay to identify small molecule agonists of the farnesoid-X-receptor (FXR) signaling pathway - cell viability counter screen (AID 743218). Note: nearly all actives have a fitted effect of over 45% in size. Summed up:
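Luminescence from CellTiter-Glo, read after 30 min at RT, reports viability of GeneBLAzer FXR-UAS-bla HEK 293T cells treated 16 h with compounds in the wells used for the beta-lactamase reporter.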

Assay [10] concerns the target Bile acid receptor (Homo sapiens) (UniProt Q96RI1). The assay is described as follows: qHTS assay to identify small molecule antagonists of the farnesoid-X-receptor (FXR) signaling pathway (AID 743217; active = well fitted inhibition curve with a large enough effect in the signal ratio in the repeat runs, not every such curve was filed as active; the % refers to the signal ratio). In outline: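 Read-out: beta-lactamase FRET fluorescence (LiveBLAzer B/G substrate, 2 h, room temperature) in GeneBLAzer FXR-UAS-bla HEK 293T cells. Compounds were co-dosed with 50 uM chenodeoxycholic acid (final) and incubated 16 h at 37 °C.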

Results filed as inconclusive are left out. Unmarked numbers belong to inactive results. Active and inactive are the calls of the source. Unless noted, calls come from the whole dose curve; as a rule, active = well fitted curve in the direction sought with a large enough effect in the repeat runs; inconclusive = weak or mixed curves; inactive = no such curve, though single readings can be large; an effect the other way counts as inactive or inconclusive.
% is set by controls: 0 for no effect and ±100 for the full control effect.

Sequence of Peroxisome proliferator-activated receptor delta (Homo sapiens) (Q03181 whole entry, looked up): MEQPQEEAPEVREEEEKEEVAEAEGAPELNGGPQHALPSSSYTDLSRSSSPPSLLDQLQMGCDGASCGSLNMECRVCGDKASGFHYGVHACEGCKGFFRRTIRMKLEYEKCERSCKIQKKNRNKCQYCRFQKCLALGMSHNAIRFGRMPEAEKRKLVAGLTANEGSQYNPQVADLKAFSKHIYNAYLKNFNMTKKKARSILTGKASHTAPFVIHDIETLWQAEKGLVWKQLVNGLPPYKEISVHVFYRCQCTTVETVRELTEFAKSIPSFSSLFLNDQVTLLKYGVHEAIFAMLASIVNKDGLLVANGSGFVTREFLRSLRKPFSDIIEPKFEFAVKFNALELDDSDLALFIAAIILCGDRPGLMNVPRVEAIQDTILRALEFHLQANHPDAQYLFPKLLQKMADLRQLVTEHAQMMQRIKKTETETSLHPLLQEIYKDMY
Sequence of Bile acid receptor (Homo sapiens) (Q96RI1 whole entry, looked up): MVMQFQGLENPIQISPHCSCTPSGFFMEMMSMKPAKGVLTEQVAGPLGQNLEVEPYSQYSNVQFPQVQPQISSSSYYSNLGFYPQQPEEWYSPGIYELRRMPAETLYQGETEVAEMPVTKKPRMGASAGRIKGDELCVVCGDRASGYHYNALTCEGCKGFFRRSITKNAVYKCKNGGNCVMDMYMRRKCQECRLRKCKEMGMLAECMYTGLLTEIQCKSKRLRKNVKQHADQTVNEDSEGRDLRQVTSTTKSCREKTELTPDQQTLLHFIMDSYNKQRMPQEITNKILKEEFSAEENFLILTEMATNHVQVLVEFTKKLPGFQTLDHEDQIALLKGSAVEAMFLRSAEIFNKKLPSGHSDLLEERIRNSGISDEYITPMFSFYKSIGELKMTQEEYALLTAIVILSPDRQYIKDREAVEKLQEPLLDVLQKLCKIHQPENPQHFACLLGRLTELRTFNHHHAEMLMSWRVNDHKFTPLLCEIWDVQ
Sequence of Vitamin D3 receptor (Homo sapiens) (P11473 whole entry, looked up): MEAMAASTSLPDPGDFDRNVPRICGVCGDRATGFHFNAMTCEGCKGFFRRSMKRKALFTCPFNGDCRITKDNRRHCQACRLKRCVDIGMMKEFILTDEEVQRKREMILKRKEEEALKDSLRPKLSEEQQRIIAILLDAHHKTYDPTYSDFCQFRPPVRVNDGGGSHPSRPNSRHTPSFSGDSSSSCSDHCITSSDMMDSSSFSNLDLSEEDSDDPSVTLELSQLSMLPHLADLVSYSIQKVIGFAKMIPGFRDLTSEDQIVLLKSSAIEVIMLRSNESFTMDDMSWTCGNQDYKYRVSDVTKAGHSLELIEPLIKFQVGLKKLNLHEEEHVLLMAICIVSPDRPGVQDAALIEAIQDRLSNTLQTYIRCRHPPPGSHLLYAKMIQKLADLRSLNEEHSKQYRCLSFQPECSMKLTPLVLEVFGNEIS

On to `CCN(CC)CC(=O)Nc1c(C)cccc1C(=O)OC`, for which the Potency result in assay [1], in [3], in assay [4] and in assay [5] was “inactive” in each case. Also, the compound was called inactive in assay [2], in assay [6] and in assay [7].
As for `CCCCCCCC(=O)OCCCCCC`, the Potency entry in assay [1], in [3], in assay [4] and in assay [8] was “inactive” each time. Moreover, the call in assay [2] and in assay [6] was inactive.
For the compound `O=C(c1ccccc1)C1CCC1`, the Potency result in [1], in assay [3], in assay [9] and in assay [5] was “inactive” throughout. In addition, the call in assay [2], in assay [6] and in [7] was inactive.
As to `O=NN(CCCl)C(=O)NCCCl`, the Potency result in assay [1], in assay [4], in [9] and in assay [5] was “inactive” in each case. Also, the compound was classed as inactive in assay [2].
Consider `Nc1ccc(S(=O)(=O)NCc2ccccc2)cc1`, for which the Potency result in assay [1], in assay [4], in [9], in [8] and in [5] was “inactive” in each case. Moreover, the compound was classed as inactive in [2], in assay [10] and in [6].
For `O=C(O)c1ccc(O)cc1O`, the Potency entry in [1], in [3], in assay [9], in assay [8] and in [5] was “inactive” in each case. In addition, the compound was called inactive in assay [2], in [10], in assay [6] and in [7].
Consider `[Cl][Nd]([Cl])[Cl]`, for which the Potency result in assay [1], in [3], in assay [9] and in assay [5] was “inactive” throughout. Also, the compound was called inactive in [2] and in assay [6].
Turning to `COc1ccc(-c2cc(C(F)F)nn2-c2ccc(S(N)(=O)=O)cc2)cc1F`, the Potency entry in [1], in [3], in assay [8] and in [5] was “inactive” each time. For the same compound, the compound was classed as inactive in assay [2] and in assay [6].
With `c1ccc(CCCc2ccncc2)cc1`, the Potency result in [1], in assay [3], in [9] and in assay [5] was “inactive” each time. For the same compound, in assay [2], the result was inactive. For the same compound, the Potency in [8] is 49 µM (active).
`OCC(CO)n1cnc(-c2ccc(F)cc2)c1-c1ccnc(Oc2ccccc2)n1`: the Potency result in [1], in assay [3], in assay [4], in [9] and in assay [5] was “inactive” each time. In addition, the call in [2], in [6] and in assay [7] was inactive.
With `Nc1ccc(F)cc1`, the Potency entry in assay [1], in [3], in [9] and in [5] was “inactive” in each case. Besides, the call in assay [2], in assay [6] and in [7] was inactive.
As to `Nc1nc2ccc(OC(F)(F)F)cc2s1`, the Potency result in assay [1], in [4] and in assay [5] was “inactive” throughout. In addition, the call in assay [2], in assay [6] and in assay [7] was inactive.
With `CC(=O)NCCO`, the Potency entry in assay [1], in assay [3], in assay [4], in [9] and in assay [5] was “inactive” throughout. Moreover, the compound was called inactive in [2], in assay [6] and in [7].
Consider `CC(CCc1ccc(O)cc1)NCCc1ccc(O)c(O)c1` (configuration not stated), for which the Potency entry in [1], in assay [4], in assay [9], in [8] and in assay [5] was “inactive” each time. For the same compound, the result in assay [2] and in assay [10] was inactive.
For `CC(=O)OCC1=C(C(=O)O)N2C(=O)[C@@H](NC(=O)CSc3ccncc3)[C@H]2SC1`, the Potency result in assay [1], in assay [3], in assay [9] and in assay [5] was “inactive” each time. The compound was classed as inactive in assay [2] and in assay [10].
Regarding `CC[C@H]1OC(=O)[C@H](C)[C@@H](O[C@H]2C[C@@](C)(OC)[C@@H](O)[C@H](C)O2)[C@H](C)[C@@H](O[C@@H]2O[C@H](C)C[C@H](N(C)C)[C@H]2O)[C@](C)(O)C[C@@H](C)/C(=N\OCOCCOC)[C@H](C)[C@@H](O)[C@]1(C)O`, the Potency entry in [1], in assay [3], in [9] and in [8] was “inactive” throughout. Further, the compound was classed as inactive in assay [2], in [10] and in assay [6].
As for `Nc1ccc(N=Nc2ccc(N)cc2)cc1`, the Potency result in assay [1], in assay [4], in assay [9] and in assay [5] was “inactive” each time. Besides, the compound was called inactive in [2] and in assay [6].
`CC(C)(C)C1(CCc2ccc(Cl)cc2)CO1` (configuration not stated): the Potency entry in assay [1], in assay [3], in [9], in assay [8] and in [5] was “inactive” in each case. Moreover, the outcome in assay [2], in assay [10] and in assay [6] was inactive.
Regarding `Nc1cccc2c(N)cccc12`, the Potency entry in [1] is “inactive”. The outcome in [2] and in assay [10] was inactive.
`CCN(CC)C(=O)/C(C#N)=C/c1cc(O)c(O)c([N+](=O)[O-])c1`: the Potency result in assay [1], in [3], in assay [9] and in assay [5] was “inactive” throughout. Further, in assay [2], the compound was called inactive.
For `CCOC(=O)c1ccc(NC(=O)CN2CCCCC2)cc1`, the Potency result in [1], in [3], in [4] and in assay [5] was “inactive” each time. Further, the outcome in [2], in assay [6] and in assay [7] was inactive.
On to `COc1ccc(C(=O)NCc2ccc(OCCN(C)C)cc2)cc1OC`, for which the Potency result in [1], in assay [3], in assay [4], in assay [9] and in [5] was “inactive” in each case. The result in assay [2], in [6] and in assay [7] was inactive.
As to `CCC(Cl)CC(Cl)C(Cl)C(Cl)C(Cl)C(C)Cl` (configuration not stated), the activity change, negative = cytotoxicity in assay [1] is -18.5% [at 13.2 µM]; in assay [5] it was -0.0192% [at 13.2 µM]. In addition, the activation in assay [2] is -9.79% [at 13.2 µM]. Besides, in assay [4], the ratio activity, negative = inhibition was -24% [at 13.7 µM].
Regarding `CC1CCc2nccnc21` (configuration not stated), the Potency result in assay [1], in assay [4], in [9], in assay [8] and in assay [5] was “inactive” each time. For the same compound, the outcome in assay [2], in assay [6] and in assay [7] was inactive.
For `CC(C)N(C)C`, the Potency result in assay [1], in assay [3], in assay [4], in [9] and in assay [5] was “inactive” each time. Further, the outcome in [2] and in assay [7] was inactive.
For the compound `O=C(c1ccccc1)c1ccc(O)cc1`, the Potency result in assay [1], in [4], in assay [9], in [8] and in assay [5] was “inactive” each time. The outcome in assay [2], in assay [10], in assay [6] and in [7] was inactive.
For `CC(C)C(=O)OCCOc1ccccc1`, the Potency result in [1], in assay [4] and in [5] was “inactive” each time. The outcome in assay [2], in [6] and in [7] was inactive.
Take `FC(F)(F)C(F)(F)C(F)(F)C(F)(F)CCI`: the Potency result in [1], in [3], in [4], in assay [9] and in [5] was “inactive” throughout. Further, the outcome in assay [2], in [6] and in assay [7] was inactive.
With `O=C(Oc1ccccc1)c1ccc2ccccc2c1O`, the Potency result in assay [1], in assay [3], in [4] and in [9] was “inactive” each time. Moreover, the compound was called inactive in assay [2], in [6] and in assay [7].
For `O=c1[nH]c2cc(C(F)(F)F)c(N3CCOCC3)cc2n(CP(=O)(O)O)c1=O`, the Potency result in assay [1], in assay [3], in [4], in assay [9], in assay [8] and in [5] was “inactive” throughout. Moreover, in assay [10], the outcome was inactive.
For the compound `COc1ccc2nc(S(=O)Cc3ncc(C)c(OC)c3C)[nH]c2c1` (configuration not stated), the Potency result in assay [1], in assay [3], in assay [4], in assay [9] and in assay [5] was “inactive” in each case. The result in assay [6] and in assay [7] was inactive.
With `CC(=O)C(=O)CC(C)C`, the Potency result in [1], in assay [3], in [4], in [9] and in assay [5] was “inactive” in each case. Also, the compound was called inactive in assay [6].
In the case of `CC(C)Cc1ccc(CC(=O)O)cc1`, the Potency entry in [1], in assay [9], in assay [8] and in [5] was “inactive” throughout. Besides, the compound was classed as inactive in [2], in assay [10], in assay [6] and in [7].
`CCCCCCCC/C=C\CCCCCCCC(=O)OCCO`: the Potency entry in assay [1], in assay [3], in assay [4] and in assay [9] was “inactive” in each case.
